Measured values as given in PubChem BioAssay AID376 (PDSP, 2006).
In all, about 2,000 compounds went through this assay and about 250 (12%) were called active. The sample as a whole holds a higher share of actives than the screen did. A number with no mark means an inactive call. No stated cut-off is given here; in the data, active means hERG blockade below about -20% or above about 20%; inactive means in between.

These compounds were tested against Voltage-gated inwardly rectifying potassium channel KCNH2 (Homo sapiens) (UniProt Q12809) (assay: KCNH2 potassium channel function modulators, cell-based (AID 376;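 further: 0% = buffer alone and 100% = reference blocker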)). Conditions: hERG-expressing cells, channel activity single-concentration screen; concentration not given here.
Chain of Voltage-gated inwardly rectifying potassium channel KCNH2 (Homo sapiens) (Q12809 whole entry, looked up): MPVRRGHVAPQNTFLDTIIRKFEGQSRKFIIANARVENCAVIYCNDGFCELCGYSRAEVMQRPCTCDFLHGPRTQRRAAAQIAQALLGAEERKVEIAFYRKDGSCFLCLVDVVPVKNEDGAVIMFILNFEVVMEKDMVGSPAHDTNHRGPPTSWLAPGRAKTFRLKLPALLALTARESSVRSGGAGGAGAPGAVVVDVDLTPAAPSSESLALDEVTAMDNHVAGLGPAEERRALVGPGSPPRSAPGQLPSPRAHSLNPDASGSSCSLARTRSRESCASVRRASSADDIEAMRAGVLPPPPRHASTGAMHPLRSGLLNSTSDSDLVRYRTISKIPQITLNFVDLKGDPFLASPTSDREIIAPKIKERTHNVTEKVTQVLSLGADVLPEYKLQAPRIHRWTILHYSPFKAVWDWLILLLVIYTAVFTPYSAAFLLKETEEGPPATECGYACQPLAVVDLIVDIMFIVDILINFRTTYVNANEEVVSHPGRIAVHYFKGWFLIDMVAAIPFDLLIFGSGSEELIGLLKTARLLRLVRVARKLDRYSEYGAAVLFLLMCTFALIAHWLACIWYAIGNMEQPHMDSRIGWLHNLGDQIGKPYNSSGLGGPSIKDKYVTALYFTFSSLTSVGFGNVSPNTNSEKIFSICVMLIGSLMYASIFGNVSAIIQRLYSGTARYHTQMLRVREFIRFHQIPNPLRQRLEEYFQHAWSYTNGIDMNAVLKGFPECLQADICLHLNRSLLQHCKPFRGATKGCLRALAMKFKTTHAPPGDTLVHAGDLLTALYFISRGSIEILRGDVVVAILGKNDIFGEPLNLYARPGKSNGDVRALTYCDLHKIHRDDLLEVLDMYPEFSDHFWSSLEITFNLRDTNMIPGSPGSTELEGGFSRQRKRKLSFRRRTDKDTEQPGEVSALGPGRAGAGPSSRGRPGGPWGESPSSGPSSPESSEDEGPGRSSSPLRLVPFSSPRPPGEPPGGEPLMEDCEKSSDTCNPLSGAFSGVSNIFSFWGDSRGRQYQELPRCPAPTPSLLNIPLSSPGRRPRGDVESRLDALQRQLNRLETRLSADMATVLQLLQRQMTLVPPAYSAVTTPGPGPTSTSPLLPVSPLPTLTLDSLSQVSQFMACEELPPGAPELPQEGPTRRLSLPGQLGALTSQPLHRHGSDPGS

Row | SMILES | hERG blockade
1 | Cc1ccc(S(=O)(=O)OC2CC(C(C)(C)C)CCC2c2ccccc2)cc1 (configuration not stated) | 2.36%
2 | O=C(CCN1CCOCC1)Nc1ccc(F)cc1F | 4.1%
3 | CC1OC(CC(=O)O)Cc2c1c(O)c1c(O)cc(-c3cc(=O)c4c(=O)c5c(c(=O)c=4c3=O)CC(CC(=O)O)OC5C)c(O)c1c2O (configuration not stated) | 14.9%
4 | Oc1ccc2ccccc2c1C=Cc1ccc2c(Br)cc(Br)c(O)c2n1 | 11%
5 | Cc1cc(=O)[nH]c2cc3oc4ccccc4c3cc12 | 4.54%
6 | CC(C)c1cc(CN(C)C)c(O)c(C(C)(C)C)c1 | 13.4%
7 | OCCCN=C1CCCCC1 | 13.3%
8 | COc1ccc2nccc(SCC(=O)O)c2c1 | -9.78%
9 | CN(CC(=O)O)Cc1oc(CO)cc(=O)c1O | -29.8% (active)
10 | OCCN(CCO)c1ncnc2nc[nH]c12 | 9.05%
11 | CN(C)Cc1cc(Cl)c(O)c(CN(C)C)c1 | 1.1%
12 | C[N+](C)(N)Cc1nc(-c2ccc(Cl)cc2)no1 | 1.91%
13 | O=S1(=O)NC2CCC3NS(=O)(=O)NC4CCC(N1)N4S(=O)(=O)N23 (configuration not stated) | 0.569%
14 | Cc1ccc(S(=O)(=O)N2CCC(C(=O)O)(c3ccccc3)CC2)cc1 | -1.68%
15 | CN(C)CCCc1c2ccccc2nc2ccc(Cl)cc12 | 35.2% (active)
16 | COc1ccc2c(c1)CN(C(C)C1CCC3C4CCC5CC(O)CCC5(C)C4CCC31C)CO2 (configuration not stated) | 51.3% (active)
17 | O=C(O)C1C2C=CC(O2)C1C(=O)Nc1ncccn1 (configuration not stated) | -6.76%
18 | O=C1C(=Cc2ccccc2)C(NC2CCCCC2)c2ccccc21 (configuration not stated) | -0.193%
19 | COc1cc2c3cc1Oc1c(OC)c(OC)cc4c1C(Cc1ccc(O)c(c1)Oc1ccc(cc1)CC3N(C)CC2)CN(C)C4 (configuration not stated) | 37.9% (active)
20 | Cn1ncc2c(Cl)ncnc21 | 12.1%
21 | C[N+]1(CCCC[N+]2(C)CCCCCCC2)CCCCCCC1 | 13.6%
22 | O=C1CC2OCC=C3CN4CCC5(C(=O)O)C(N1)C2C3CC45 (configuration not stated) | -10.2%
23 | O=C(O)c1cc(-c2ccc3cc4c(cc3c2)OCO4)nc2ccccc12 | 17.2%
24 | CN1CCCC(C(=O)OCC(=O)C2(O)CCC3C4CCC5=CC(=O)CCC5(C)C4C(O)CC32C)C1 (configuration not stated) | 25.6% (active)
25 | Nc1nc(Sc2ccc([N+](=O)[O-])c3nonc23)c2[nH]cnc2n1 | 23.5% (active)
26 | N=C(N)SCc1cccc2c(=O)cc(-c3ccccc3)oc12 | 44.3% (active)

Row | SMILES | hERG blockade
27 | CC12CCC(=O)C=C1CCC1C2C(O)CC2(C)C1CCC2(O)C(=O)COC(=O)C1CCCC1 (configuration not stated) | -2.63%
28 | CN(C)CCCN1c2ccc(O)cc2Sc2ccc(Cl)cc21 | 62.7% (active)
29 | CC(CS(=O)(=O)Cc1ccccc1)C(N)=O (configuration not stated) | 3.43%
30 | OCCn1cnc2c(SCc3ccccc3)ncnc21 | -7.5%
31 | O=[N+]([O-])c1ccc(C(Nc2ccccc2)c2ccc3cccnc3c2O)cc1 (configuration not stated) | 11.2%
32 | FC(F)(F)c1nc2nc(Cl)c(Cl)nc2n1CCCN1CCOCC1 | -9.32%
33 | COc1c(O)ccc2c1CN1CCc3cc4c(cc3C1C2)OCO4 (configuration not stated) | 22.7% (active)
34 | O=S1(=O)CCN(c2ccccc2CC(c2c[nH]c3ccccc23)c2c[nH]c3ccccc23)CC1 | 32.2% (active)
35 | CC12CCC3c4ccc(O)cc4CCC3C1CCC2OP(=O)(O)O (configuration not stated) | -3.7%
36 | N=c1sc2ccccc2n1CCS (tested in a mixture with another compound) | 5.15%
37 | NCCNS(=O)(=O)c1ccc(N)cc1 | 2.62%
38 | Cc1cc(=Nc2ccc3c(c2)c(N)cc(C)[n+]3C)nc(N)n1C | 30.2% (active)
39 | N#CC(C#N)=CNCCN1CCN(C=C(C#N)C#N)CC1 | -5.6%
40 | O=C(O)CCNc1ncnc2nc[nH]c12 | 14%
41 | CC1(C)OCC(C2OC3OC(C)(C)OC3C2N)O1 (configuration not stated) | -5.67%
42 | C[N+]1(CC[N+]2(C)CCCC2c2cccnc2)CCCC1c1cccnc1 (configuration not stated) | 23.3% (active)
43 | O=C1C2=C(Nc3cc([N+](=O)[O-])ccc3N2)OC1c1c[nH]c2ccc(COc3ccccc3)cc12 (configuration not stated) | 4.4%
44 | CC(=Cc1ccc(Cl)cc1)C(C)(C)C(=O)O | -2.46%
45 | NC1(C(=O)OCc2ccccc2)CCCC1 | 15.7%
46 | NCCSCc1ccccc1Cl | 6.42%
47 | O=C(O)C=CC=Cc1ccc2c(c1)OCO2 | -8.5%
48 | OC(c1cc(C(F)(F)F)nc2c(Cl)cc(Cl)cc12)C1CCCCN1 (configuration not stated) | 28.7% (active)
49 | Cc1ccnc(NS(=O)(=O)c2ccc(N=[N+]=[N-])cc2)n1 | 8.12%
50 | COc1cc(NCCC(=O)O)c2ncccc2c1 | 11.9%
51 | CN1CCCCC1CCN1c2ccccc2Sc2ccc(S(C)=O)cc21 (configuration not stated) | 16.5%
52 | NS(=O)(=O)c1cc(C(=O)O)c(Cl)c([N+](=O)[O-])c1Cl | -6.38%

Row | SMILES | hERG blockade
53 | CC1CC2C3CCC4=CC(=O)C=CC4(C)C3(F)C(O)CC2(C)C1(O)C(=O)COP(=O)(O)O (configuration not stated) | -1.33%
54 | CC1=NC(C)(COC(=O)C2(C)NC(C)(CO)CO2)COC1=O (configuration not stated) | -5.89%
55 | Oc1c(Cl)cc(C(c2cc(Cl)c(O)c(Cl)c2)C(c2cc(Cl)c(O)c(Cl)c2)c2cc(Cl)c(O)c(Cl)c2)cc1Cl | 25.7% (active)
56 | NC(N)=NC(N)=Nc1ccc(C(=O)O)cc1 | -11%
57 | CC1=CC(=C(c2ccc(O)c(C)c2)c2ccccc2C(=O)O)C=CC1=O | 30.9% (active)
58 | CCCCNS(=O)(=O)c1n[nH]c(=O)[nH]c1=O | -14.2%
59 | CC1(C)N=C(N)N=C(N)N1CCCCc1ccccc1 | -14.1%
60 | Cc1cc(-c2cc(C)c(O)c(C(C)(C)C)c2)cc(C(C)(C)C)c1O | 0.0679%
61 | NC(=O)CC(N)c1nn[nH]n1 (configuration not stated) | -2.74%
62 | O=C(O)CC(CC(=O)O)C(=O)O | 15.6%
63 | CCCCN1CSC(=S)N(Cc2ccccc2)C1 | 13.4%
64 | CC(C)c1ccccc1S(=O)c1ccccc1C(C)(C)O (configuration not stated) | -9.35%
65 | NCCNC(=S)S | 5.6%
66 | Cn1c(=O)c2[nH]c(CCCCc3nc4c([nH]3)c(=O)n(C)c(=S)n4C)nc2n(C)c1=S | -1.88%
67 | Cc1ccc(C(=N)c2ccccc2Cc2cccc3ccccc23)c2ccccc12 | -5.31%
68 | Nc1nc(-c2ccc3ccccc3c2)cc(-c2cc(-c3ccc4ccccc4c3)nc(N)n2)n1 | 2.73%
69 | O=C(O)c1cncc(C(=O)O)c1 | 3.7%
70 | Fc1cccc(Cl)c1C=NN=C1c2ccccc2-c2ccccc21 | 4.24%
71 | Nc1nc(Cc2ccccc2)nc(Cc2ccccc2)c1-c1ccccc1 | 29% (active)
72 | O=C(O)c1c[nH]c2cc(OCc3ccccc3)ccc2c1=O | 6.26%
73 | CC(C)c1ccc(C(C(=O)O)=C(O)C(=O)O)cc1 | 6.01%
74 | CCOC(=O)c1c2c(n3ccccc13)C(=O)c1ccccc1C2=O | 8.67%
75 | Nc1[nH]c(=S)[nH]c(=O)c1N=Nc1c(Br)cc(S(N)(=O)=O)cc1Br | 6.92%
76 | O=C1OC2(c3ccc(O)cc3Oc3cc(O)ccc32)c2c1c(-c1ccccc1)c(-c1ccccc1)c(-c1ccccc1)c2-c1ccccc1 | -2.77%
77 | N=C(N)SC1c2ccccc2-c2cc([N+](=O)[O-])ccc21 (configuration not stated) | 50.8% (active)
78 | CC1(C)SC2C(NC(=O)C3(N)CCCCC3)C(=O)N2C1C(=O)O (configuration not stated) | -8.47%

Row | SMILES | hERG blockade
79 | Cc1c2cc[n+](CCN3CCCCC3)cc2c(C)c2c1[nH]c1ccc(O)cc12 | 26.1% (active)
80 | CC(C)(CN)CN | -12.2%
81 | c1cnc2c(c1)ccc1cccnc12 | 56.6% (active)
82 | CC(C)Cn1cnc2c(Sc3c([N+](=O)[O-])ncn3C)nc(N)nc21 | 4.65%
83 | O=C(O)c1ccc(NC(c2ccccc2)c2ccc3cccnc3c2O)cc1 (configuration not stated) | -7.8%
84 | O=C(CSc1ncnc2nc[nH]c12)c1ccccc1 | -4.94%
85 | Cc1noc(NC(=O)Nc2ccccc2F)c1C#N | 2.22%
86 | OC(COc1ccc(Cl)cc1Cl)CN1CCCC1 (configuration not stated) | 17.2%
87 | S=C(CSc1ccccc1)Nc1cccc2ccccc12 | -7.05%
88 | OC1COC(OCc2ccccc2)C(O)C1O (configuration not stated) | -4.05%
89 | OC(c1cc(-c2ccccc2)nc2c1ccc1ccccc12)C1CCCCN1 (configuration not stated) | 26.8% (active)
90 | C=C(Br)CN(C)CC(=C)Br | -27.2% (active)
91 | Nc1ccccc1N=Nc1c(S(=O)(=O)O)cc2cc(S(=O)(=O)O)cc(O)c2c1O | 21.5% (active)
92 | O=C(O)c1ccc(Oc2nc3ccccc3s2)cc1 | 1.79%
93 | COC(=O)CCC(C)C1CCC2C3CCC4CC5CCC4(C)C3(O5)C(Br)C(Br)C12C (configuration not stated) | 5.42%
94 | NC(=O)NN=C1CCC(O)CC1CC(=O)O (configuration not stated) | 0.91%
95 | OC(CNc1ccccn1)c1ccccc1 (configuration not stated) | 5.58%
96 | CC1=NN(c2ccccc2)C(=O)C1N=Nc1ccc(S(N)(=O)=O)cc1 (configuration not stated) | 14.6%
97 | Cc1cc2cc3c(=O)[nH]c(=O)[nH]c3nc2cc1C | -26% (active)
98 | Clc1ccc2c(NCCNc3ccnc4cc(Cl)ccc34)ccnc2c1 | 0.444%
99 | Cn1cnc([N+](=O)[O-])c1SCC(=O)O | 2.91%
100 | CCC(C)(C)c1ccc(Oc2cccc(C(=O)O)c2)cc1 | -10.7%
101 | O=C(O)C12CC3(C(=O)O)CC(C(=O)O)(CC(C(=O)O)(C1)C3=O)C2=O | -1.77%
102 | Cc1cc2c(SCc3ccccc3Cl)nc(N)nc2nc1C | -7.31%
